This passage reports inhibition results from PubChem BioAssay AID374 (University of Pittsburgh Molecular Library Screening Center, 2006).

In all, about 65,000 compounds went through this assay and about 100 (0.15%) were called active.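 The calls were made as follows: active = inhibition above about 50% (limit read from the data); inconclusive = inhibition over screen mean plus 3 SD, below that limit; inactive = the rest.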 The entries come from a sample that favours actives as a whole.

Sequence of Dual specificity protein phosphatase 1 (Homo sapiens) (P28562 whole entry, looked up): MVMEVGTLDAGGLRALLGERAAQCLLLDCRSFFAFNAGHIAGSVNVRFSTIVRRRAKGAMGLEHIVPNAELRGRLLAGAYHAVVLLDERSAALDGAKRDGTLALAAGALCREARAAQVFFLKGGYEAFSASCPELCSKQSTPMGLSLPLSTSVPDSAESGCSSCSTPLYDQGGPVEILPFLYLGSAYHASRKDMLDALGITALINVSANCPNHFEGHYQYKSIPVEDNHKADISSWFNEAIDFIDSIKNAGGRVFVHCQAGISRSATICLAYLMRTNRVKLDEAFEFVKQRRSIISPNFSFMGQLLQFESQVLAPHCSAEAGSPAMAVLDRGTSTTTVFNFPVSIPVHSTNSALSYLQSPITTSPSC

The experiment concerns the target Dual specificity protein phosphatase 1 (Homo sapiens) (UniProt P28562). As to the kind of experiment: MKP-1 phosphatase inhibitors, primary screen, biochemical, in vitro (AID 374).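 Also: 0% = DMSO max control wells and 100% = wells with enzyme stopped by NaOH.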 The note with it: recombinant MKP-1, OMFP hydrolysis fluorescence; stronger effect = higher value;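 compounds tested at a single concentration somewhere between 10 and 100 µM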.
Consider `COC(=O)N(c1ccc(OC)cc1)P1(=S)OCCC(C)O1` (stereo not given), for which the inhibition is 100% (active).
As for `CCOC(=O)c1c(N)n(Cc2ccccc2)c2nc3ccccc3nc12`, the inhibition was 32.1% (inactive).
The result for `COC(=O)C(c1ccccc1)N1CCCCCC1` (stereo not given) reads -10.8% (inactive).
The figure for `CCN(CC)CCOC(=O)c1cc2cc(COC)ccc2o1` is 2.26% (inactive).
The figure for `CCc1nc2ccccc2c(=O)n1-c1cccc(OC)c1` is 2.83% (inactive).

What is called inhibition is the relative decrease from the control value, in per cent.
